52 compounds from ChEMBL document CHEMBL3988442, “University of Dundee, Small-Polar-MMV Screening Library” (2021) can be followed below.

Among all 48,000 compounds or so, about 13,000 (27%) showed an effect of 50% or more. Some of the results follow.

The subject of the experiment is Wolbachia pipientis. As to the kind of experiment: Anti-Wolbachia Cell-Based Screen. In kind it is functional. The arrangement: scale not given: in the data most compounds retested in dose-response had high values. Particulars: 5 µM.
Consider `Cc1ccc(C(=O)O)cc1S(=O)(=O)N(C)c1cccc(C#N)c1`, for which the “Percent Effect” value was 8.363%.
As for `CN(C(=O)CN1CCCC1Cc1ccccc1)c1ccccc1` (configuration not stated), the “Percent Effect” value is 21.48%.
To `CCOc1ccc(C(=O)N(Cc2cnn(C)c2)C(C)C)cc1OCC` belongs 111.9%; to `CC(C)NC(=O)CSc1nc2c(cnn2CCO)c(=O)[nH]1`, 147.9%.
To `COC(=O)C1CN(CC(=O)Nc2cc(F)ccc2F)c2ccccc21` (configuration not stated) belongs 6.543%; to `CCCc1nnc(NC2CCN(C3CCOCC3)CC2)o1`, -6.121%; to `Cc1nc(N(C)C)nc(-c2cccc(-c3ccn(CCCF)n3)c2)c1C`, 99.28%.
`CNC(=O)CN([C@H]1C[C@H]2CCOC[C@H]2C1)S(=O)(=O)c1ccccc1`: the “Percent Effect” value stood at 119.6%.
In the case of `CCn1ncnc1CN(C/C=C/c1ccccc1)CCOC`, the “Percent Effect” value was found to be 8.107%.
For `CN(Cc1cccs1)C(=O)c1ccc(=O)n(C)c1`, the “Percent Effect” value was 1.128%.
Consider `O=C(CCCNC(=O)Nc1ccc(F)cc1F)Nc1cn[nH]c1`, for which the “Percent Effect” value was -17.8%.
On to `CS(=O)(=O)N1CCO[C@@H]2CN(Cc3ccc(F)cc3)CC[C@@H]2C1.O=C(O)C(F)(F)F`, for which the “Percent Effect” value came to -0.3298%.
For `CC(C)(O)CCc1cccc(C(=O)N[C@H](C(N)=O)c2ccccc2)c1`, the “Percent Effect” value is on record as -7.223%.
To `CC1(NC(=O)Cc2csc(C(C)(C)C)n2)CCS(=O)(=O)C1` (configuration not stated) belongs -4.538%; to `CCc1oc(C(=O)N2CCCC(c3nnn[nH]3)C2)cc1C` (configuration not stated), -3.531%; to `COc1ccc(-c2cc(C3CCN(C(C)=O)CC3)ccn2)cc1`, 135.1%.
The value for `O=C(CCCNC(=O)NCC1CCCO1)Nc1ccc(Cl)cc1` (configuration not stated) was 100.3%; that for `CCCc1noc(CS(=O)(=O)c2cccc(OC)c2)n1` was 19.11%.
Turning to `Cc1nnc(CN(Cc2ccccc2Br)C2CC2)o1`, the “Percent Effect” value was -0.8138%.
As to `CCc1cnc(N2CC[C@H]3[C@@H]2CCC(=O)N3CC2CCOCC2)nc1.O=C(O)C(F)(F)F`, the “Percent Effect” value was -1.93%.
For `CC(C)c1nc(C2CCCN2CCOCC2CC2)no1` (configuration not stated), the “Percent Effect” value worked out at 114%.
Turning to `Cc1cccc(C(=O)Nc2ccc(OC3CCOCC3)c(C)c2)n1`, the “Percent Effect” value is on record as 4.017%.
In the case of `COc1ccc(CCN2CCCC(CN(C)Cc3ccc(C)o3)C2)cc1` (configuration not stated), the “Percent Effect” value is -2.586%.
Regarding `CCC(=O)N1CCC2(CC1)CC(NC(=O)N(C)C)c1cc(C)ccc12` (configuration not stated), the “Percent Effect” value is on record as 98.52%.
Consider `C[C@@H]1CN(Cc2ccncc2)C[C@]1(C)O`, for which the “Percent Effect” value was determined as 97.25%.
With `CCn1ncc2c1C(COC)N(C(=O)c1cccs1)CC2.O=C(O)C(F)(F)F` (configuration not stated), the “Percent Effect” value is listed as 114.8%.
Consider `Cc1nc(C)n(C2CCCN(C(=O)c3ccc(N(C)C)nn3)C2)n1` (configuration not stated), for which the “Percent Effect” value is reported as -4.997%.
On to `CCc1nnc2n1CCN(Cc1noc(-c3cccc(C)c3)n1)C2`, for which the “Percent Effect” value was -12.68%.
`CCc1nnc2n1CCN(C(=O)c1cnc(C3CC3)s1)C2`: the “Percent Effect” value was found to be -2.147%.
`COCCC(=O)N1CCOCC2(CCN(Cc3cccs3)C2)C1.O=C(O)C(F)(F)F` (configuration not stated): the “Percent Effect” value is given as 93.92%.
As for `Cc1noc(C(C)C)c1C(=O)NCC(c1cccs1)N(C)C` (configuration not stated), the “Percent Effect” value was 102.8%.
Turning to `CNC(=O)NC(=O)CN1CCC(c2c[nH]c3ccc(OC)cc23)CC1`, the “Percent Effect” value was -6.098%.
On to `C1CC(NCc2nnc(C3CC3)o2)CN(Cc2noc(C3CC3)n2)C1` (configuration not stated), for which the “Percent Effect” value amounted to 132.9%.
As to `CN(Cc1cccnc1)C1CC2(CCN(C(=O)c3ccnnc3)CC2)C1`, the “Percent Effect” value is recorded as 9.482%.
Turning to `Cn1cccc1-c1cc(C(=O)N2CCCC2C(F)(F)F)[nH]n1` (configuration not stated), the “Percent Effect” value was 19.39%.
As for `CN(Cc1ccco1)[C@@H]1CN(Cc2ccc(F)cc2)[C@@H]2CCCO[C@H]12.O=C(O)C(F)(F)F.O=C(O)C(F)(F)F`, the “Percent Effect” value came out at 1.532%.
To `CC(C)c1nc(S(=O)(=O)N(C)c2cc(F)ccc2F)c[nH]1` belongs 7.665%; to `CN(Cc1cc(-c2cccnc2)no1)C(=O)[C@@H]1CSCN1C`, -21.19%.
For the compound `CC(=O)NCCCC(=O)NC1(c2ccc(Cl)c(Cl)c2)CC1`, the “Percent Effect” value is given as -4.491%.
In the case of `Cc1cc(CNc2cccc(C(=O)N(C)c3ccccc3)c2)no1`, the “Percent Effect” value was 2.006%.
For `Cn1ccnc1CN1CCN(CC(O)c2ccc(F)c(F)c2)CC1` (configuration not stated), the “Percent Effect” value was -1.464%.
Regarding `NC(=O)CN1C(=O)CO[C@H]2CN(Cc3ccc(F)c(F)c3)C[C@H]21`, the “Percent Effect” value is 0.7627%.
With `Oc1nc(C2CCN(Cc3ccccn3)CC2)cc2ccccc12`, the “Percent Effect” value is listed as 103.3%.
As to `CS(=O)(=O)NCC(=O)N[C@H]1CN(CC2CC2)C[C@@H]1c1ccccc1`, the “Percent Effect” value is 5.176%.
`Cc1ncsc1C(=O)N(C)Cc1cccc(Cl)c1`: the “Percent Effect” value was determined as -11.93%.
On to `CC(CO)N(C)C(=O)c1cn(-c2ccc(Br)cc2)cn1` (configuration not stated), for which the “Percent Effect” value is given as -3.083%.
Turning to `CC(C)[C@H]1CN(Cc2ccccn2)C[C@@H]1NC(=O)CC1CCC1`, the “Percent Effect” value is recorded as -7.125%.
As for `CN(Cc1ccc(F)cc1)CC1(O)CCN(C(=O)c2ccccc2)C1` (configuration not stated), the “Percent Effect” value is on record as -10.29%.
Take `FC(F)(F)c1ccnc(N2CCCN(Cc3ccccn3)CC2)n1`: the “Percent Effect” value turned out to be 100.8%.
For `CN1CCOC(CNCc2cccc(OCC(F)(F)F)c2)C1` (configuration not stated), the “Percent Effect” value is -1.081%.
On to `Nc1ncnc2c1ncn2[C@H]1CCN(Cc2ccsc2)CC[C@@H]1O`, for which the “Percent Effect” value is 125.5%.
In the case of `Cn1c(C(F)(F)F)nn(CCNC(=O)Nc2ccccc2Cl)c1=O`, the “Percent Effect” value is -9.892%.
